# Screening results from PubChem BioAssay.
# MIN6 prolif: induces beta-cell replication in MIN6 cells; proliferation, % at 10 µM; MIN6 cells proliferation, ATPlite luminescence, 48 h; cells starved in 0.2% serum; 100% = growth in 10% serum; 0.29% of 330,000 active;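 active = compounds whose signal lies at least 3.5 SD above the mean of all wells on their plate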
# FAS TE block: blocks the thioesterase domain of human fatty acid synthase; P49327; recombinant FAS-TE, OMFH fluorogenic substrate, fluorescence endpoint; inhibition, % at 15 µM; 0.67% of 360,000 active; AID 602261;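 active = compounds whose normalised, plate-corrected inhibition of enzyme fluorescence in the single-dose primary screen is 50% or more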
# Target sequence (P49327 whole entry, looked up, the tested form may be a part): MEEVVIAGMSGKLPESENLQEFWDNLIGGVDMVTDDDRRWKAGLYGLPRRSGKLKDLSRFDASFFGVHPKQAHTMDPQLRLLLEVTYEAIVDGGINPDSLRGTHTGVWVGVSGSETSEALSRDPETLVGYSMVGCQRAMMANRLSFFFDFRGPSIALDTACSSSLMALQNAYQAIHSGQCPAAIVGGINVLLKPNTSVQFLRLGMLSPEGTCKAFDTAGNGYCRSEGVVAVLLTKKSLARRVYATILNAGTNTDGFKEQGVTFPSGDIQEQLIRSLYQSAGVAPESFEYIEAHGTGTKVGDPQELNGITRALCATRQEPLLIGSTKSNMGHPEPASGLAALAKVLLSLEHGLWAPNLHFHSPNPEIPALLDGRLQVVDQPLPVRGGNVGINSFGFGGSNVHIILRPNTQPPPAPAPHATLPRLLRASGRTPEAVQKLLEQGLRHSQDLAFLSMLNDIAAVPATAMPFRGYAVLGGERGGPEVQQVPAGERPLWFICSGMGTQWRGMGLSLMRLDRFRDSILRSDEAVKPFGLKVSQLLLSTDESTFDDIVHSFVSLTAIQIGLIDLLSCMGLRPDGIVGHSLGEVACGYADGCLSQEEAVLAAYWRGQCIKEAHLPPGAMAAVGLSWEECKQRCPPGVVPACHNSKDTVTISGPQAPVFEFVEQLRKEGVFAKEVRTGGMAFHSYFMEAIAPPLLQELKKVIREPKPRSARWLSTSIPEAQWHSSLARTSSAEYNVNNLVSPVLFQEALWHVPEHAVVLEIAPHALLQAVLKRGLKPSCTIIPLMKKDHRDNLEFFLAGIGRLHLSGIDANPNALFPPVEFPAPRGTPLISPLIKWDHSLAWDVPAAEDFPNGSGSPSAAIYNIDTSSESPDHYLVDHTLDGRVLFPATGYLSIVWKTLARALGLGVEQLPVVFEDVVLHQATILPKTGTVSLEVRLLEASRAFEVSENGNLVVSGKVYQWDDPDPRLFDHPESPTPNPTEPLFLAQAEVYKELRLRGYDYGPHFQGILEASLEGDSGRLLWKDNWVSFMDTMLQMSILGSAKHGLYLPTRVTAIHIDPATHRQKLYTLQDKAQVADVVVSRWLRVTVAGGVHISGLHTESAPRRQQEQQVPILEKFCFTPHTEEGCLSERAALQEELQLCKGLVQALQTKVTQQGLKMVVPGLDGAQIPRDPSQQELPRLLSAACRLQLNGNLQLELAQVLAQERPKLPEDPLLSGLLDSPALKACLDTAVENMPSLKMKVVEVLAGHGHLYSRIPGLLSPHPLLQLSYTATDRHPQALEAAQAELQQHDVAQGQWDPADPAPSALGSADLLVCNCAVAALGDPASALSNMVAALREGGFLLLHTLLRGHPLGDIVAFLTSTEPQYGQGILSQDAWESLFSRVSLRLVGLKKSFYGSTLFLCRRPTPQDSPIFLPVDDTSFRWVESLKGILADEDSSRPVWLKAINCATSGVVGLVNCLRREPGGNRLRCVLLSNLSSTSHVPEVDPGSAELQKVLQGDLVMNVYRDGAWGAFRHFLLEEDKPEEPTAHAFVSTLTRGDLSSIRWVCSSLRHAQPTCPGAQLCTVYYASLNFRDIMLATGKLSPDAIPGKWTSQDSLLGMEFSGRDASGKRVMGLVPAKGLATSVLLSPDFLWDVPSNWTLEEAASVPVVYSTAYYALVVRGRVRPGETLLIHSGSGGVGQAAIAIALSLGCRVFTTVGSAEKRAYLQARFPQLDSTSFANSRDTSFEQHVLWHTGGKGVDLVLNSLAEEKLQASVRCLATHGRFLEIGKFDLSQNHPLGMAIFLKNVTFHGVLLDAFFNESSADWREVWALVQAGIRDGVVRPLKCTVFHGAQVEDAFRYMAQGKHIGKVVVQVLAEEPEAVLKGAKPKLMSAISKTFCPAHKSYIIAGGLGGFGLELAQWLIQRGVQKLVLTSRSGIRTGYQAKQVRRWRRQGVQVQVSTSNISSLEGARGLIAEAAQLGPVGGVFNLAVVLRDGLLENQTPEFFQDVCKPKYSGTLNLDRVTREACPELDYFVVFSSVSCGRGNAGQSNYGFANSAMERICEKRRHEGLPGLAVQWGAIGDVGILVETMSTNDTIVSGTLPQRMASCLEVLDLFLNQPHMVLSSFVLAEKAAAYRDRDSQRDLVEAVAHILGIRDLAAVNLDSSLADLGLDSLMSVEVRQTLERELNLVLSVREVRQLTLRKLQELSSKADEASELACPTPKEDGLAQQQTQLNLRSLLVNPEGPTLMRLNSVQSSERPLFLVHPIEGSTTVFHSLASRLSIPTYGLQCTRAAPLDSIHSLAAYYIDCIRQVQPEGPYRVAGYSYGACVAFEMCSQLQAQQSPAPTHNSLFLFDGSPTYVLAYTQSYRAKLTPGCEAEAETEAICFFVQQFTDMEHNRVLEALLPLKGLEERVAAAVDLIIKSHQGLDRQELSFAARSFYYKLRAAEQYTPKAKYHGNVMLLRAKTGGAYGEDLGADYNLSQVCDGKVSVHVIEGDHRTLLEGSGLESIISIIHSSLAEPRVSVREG
# aDG glyco act: alpha-DG glycosylation activation | activation, % at 10 µM | AID 624168 | 0.22% of 360,000 active | Pro5-aDG cells, alpha-DG glycosylation AlphaScreen (IIH6); 0% Pro5, 100% B10-LARGE cell signal;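 active = activation of at least 8% versus controls, or a plate z-score of at least 8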;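 note: Pro5 are CHO cells carrying HIG-tagged alpha-DG that lacks glycosylation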
# m-calpain inh: inhibitors of pig calpain II; inhibition, % at 16 µM; 0.37% of 220,000 active; purified calpain II, fluorogenic peptide substrate, 30 min; AID 1236;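 active = inhibition above about 50%, limit read from the data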
# H9c2 protect: myocardial damage modulation in H9c2 cells | AID 588492 | 0.63% of 360,000 active | H9c2 cardiomyocytes, H2O2 injury protection, ATPLite, 2 h | protection from H2O2 cell death, % at 20 µM;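 active = compounds giving at least 50% protection of heart cells from peroxide-induced death in the single-dose screen, raw or plate-pattern-corrected value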
# TAG inh: reduces triacylglycerol accumulation in H9c2 cells | Nile Red lipid (TAG) fluorescence; cells loaded with 200 µM oleic acid | inhibition, % at 12.5 µM | 0.66% of 230,000 active | AID 651582;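 active = pattern-corrected inhibition of lipid staining of at least 50% with the nuclear-stain viability signal not falling by more than 50%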
# Numbers stand for hits; 0 = inactive; - = no result shown; ! = not confirmed by another sample. A selection: hits, their analogues and other compounds. The true share with any hit is near 2.3%.
SMILES,MIN6 prolif,FAS TE block,aDG glyco act,m-calpain inh,H9c2 protect,TAG inh
COC(=O)C1=C(c2cccc(OCc3ccccc3)c2)C[C@@H]2CC[C@H]1N2C(=O)NCc1ccc2[nH]ccc2c1,0,0,0,-,0,0
Cc1nc2ccccc2c(=O)n1/N=C/c1cc(Br)cc(Br)c1O,0,0,0,-,55,0
O=C(C1CCC(=O)N1C1CCCCC1)N1CCC2(CC1)OCCO2 (stereo not drawn),0,0,0,59,0,-
Cc1ccc(N2C(=O)NC(=O)/C(=C/C=C/c3ccco3)C2=O)cc1,0,0,0,0,0,-
Oc1ccccc1CN(CCc1ccccc1)Cc1ccccc1,0,0,0,-,0,0
COc1cc2c3c(c1OC)Oc1ccc(cc1)C[C@H]1c4c(cc(OC)c(OC)c4Oc4ccc(cc4)C[C@@H]3N(C)CC2)CCN1C,0,0,0,-,0,86
Cc1cccc(NC(=O)N2C[C@H]3C[C@@H](C2)c2cccc(=O)n2C3)c1,0,0,0,-,0,-
O=C(N/N=C/c1c(O)n(C2CCCCC2)c(=S)[nH]c1=O)c1ccccc1,0,0,0,-,64,-
CCN1CCC2(CCNC2)C1 (stereo not drawn),0,0,0,0,0,-
Nc1ccc2nonc2c1[N+](=O)[O-],0,0,0,0,0,0
COC(=O)C1=C(C(=O)OC)C2OC1c1cc3ccccc3cc12,-,0,0,-,0,70
O=C(CSC1c2ccccc2-c2ccccc21)N/N=C/c1ccccc1O,0,0,0,0,54,-
COC1CCC(OC2CC(C3(C)CCC4(CC(O)C(C)C(C(C)/C=C(\C)C(=O)C(C)CC(C)C(=O)O)O4)O3)OC3(OC(C4OC(O)(CO)C(C)CC4C)CC3C)C2C)OC1C (stereo not drawn),-,0,0,-,0,97
Cc1nc2ccccc2c(=O)n1-c1ccc(Br)cn1,0,0,0,0,0,0
O=C(CNC1CCCCC1)N1CCC2(CC1)OCCO2,0,0,0,0,0,0
O=P(NC1CCCCC1)(Oc1ccccc1)Oc1ccccc1,-,0,0,-,0,0
O=C(Nc1ccc(C(F)(F)F)cc1)c1cccn(Cc2ccc3c(c2)OC(F)(F)O3)c1=O,0,0,0,0,0,-
CCOc1ccc2[nH]c(=O)c(CN(CCO)C3(c4nnnn4C4CCCCC4)CCCCC3)cc2c1,0,0,0,0,78,0
O=C(Nc1cccc(C(F)(F)F)c1)c1cccn(Cc2ccc3c(c2)OC(F)(F)O3)c1=O,0,0,0,52,0,-
CC(C)Oc1cc(-n2c(=S)[nH]c3ccccc3c2=O)c(Cl)cc1Cl,0,0,0,63,0,-
O=C1NC(=O)C(CCc2ccncc2)(CCc2ccccn2)C(=O)N1c1ccc(Br)cc1 (stereo not drawn),0,0,0,0,0,0
O=C(CCC(=O)N1CC2C[C@@H](C1)Cn1c2cccc1=O)NCCc1ccccc1,0,0,0,-,0,-
COc1cc(-n2c(=S)[nH]c3ccccc3c2=O)c(Cl)cc1Cl,0,0,0,0,0,0
C=C(C)[C@@]12OC3(c4ccccc4)O[C@@H]1C1[C@@H]4O[C@]4(CO)[C@@H](O)[C@]4(O)C(=O)C(C)=C[C@H]4[C@@]1(O3)[C@H](C)[C@H]2OC(=O)/C=C/C=C/c1ccccc1 (stereo partly drawn),0,57,0,-,0,-
Oc1ccc(/C=N/NP(=S)(c2ccccc2)c2ccccc2)cc1,0,0,0,0,0,0
SMILES,MIN6 prolif,FAS TE block,aDG glyco act,m-calpain inh,H9c2 protect,TAG inh
COC(=O)[C@]12OC[C@]34C([C@@H](O)[C@@H]1O)[C@]1(C)CC(=O)C(O)=C(C)[C@@H]1C[C@H]3OC(=O)[C@H](O)[C@@H]24 (stereo partly drawn),0,0,0,0,0,65
Cc1cc(C)cc(N2C(=O)NC(=O)/C(=C\C=C\c3ccco3)C2=O)c1,-,0,0,0,61,-
Cc1cc2c(C(C)C)c(O)c(O)c(C=O)c2c(O)c1-c1c(C)cc2c(C(C)C)c(O)c(O)c(C=O)c2c1O,-,0,0,55!,0,0
Ic1ccccc1CN[C@@H]1C2CCN(CC2)[C@@H]1C(c1ccccc1)c1ccccc1,0,0,0,-,0,74
O=[N+]([O-])c1ccc(N2CCOCC2)c2c1no[n+]2[O-],-,0,0,-,0,121
CCC1(CC)C(=O)C=CNC1=O,0,0,0,-,0,0
CN(C)C(CNC(=O)Cc1c(Cl)cccc1Cl)c1ccccc1 (stereo not drawn),0,0,0,0,0,0
CC12C=CC(=O)CC1CCC1C2CCC2(C)C(O)C(O)CC12 (stereo not drawn),-,0,0,-,118,0
COCCCn1c(N)c(C(=O)Nc2sc3c(c2C(=O)OC)CCCC3)c2nc3ccccc3nc21,0,0,0,0,93,-
CCCCn1c(=O)c(C(=O)Nc2ccsc2C(=O)OC)c(O)c2ccccc21,0,0,0,0,0,-
COc1cc(/C=N/NP(=S)(c2ccccc2)c2ccccc2)ccc1O,0,0,0,53,0,0
CCCCSP1(=S)NCCCO1 (stereo not drawn),0,0,0,0,0,0
COc1ccc2[nH]c(C)c(CCN3CCC(=O)C(C)C3C)c2c1 (stereo not drawn),0,0,0,60,0,0
O=c1c2ccccc2nc(/C=C/c2ccc(O)c(O)c2)n1-c1ccccc1,0,0,0,-,56,-
C[C@]12C=CC(=O)C=C1C=C[C@@H]1C2CC[C@]2(C)C(=O)CCC12 (stereo partly drawn),0,0,0,-,0,-
COc1cc(/C=C/c2nc3ccccc3c(=O)n2-c2ccccc2O)ccc1O,0,0,0,-,50,-
CC1=CC(O)C(O)C2(C)C1CC1OC(=O)C(O)C3C(C)C(O)C4(O)OCC13C42 (stereo not drawn),-,0,0,-,0,0
O=P(Nc1cccc(Cl)c1)(Oc1ccccc1)Oc1ccccc1,0,0,0,60,0,0
COc1ccc2[nH]c(C)c(CCNCc3cc(OC)c(OC)c(OC)c3)c2c1,0,0,0,0,0,0
O=C(CSC1c2ccccc2-c2ccccc21)N/N=C/c1ccc(C(=O)O)cc1,0,0,0,0,0,0
Fc1ccccc1CNC1CN2CCC1CC2 (stereo not drawn),0,0,0,0,0,0
COc1cc(/C=C/c2nc3ccccc3c(=O)n2-c2cccc(O)c2)ccc1O,0,0,0,0,0,0
CN(CC1COc2ccccc2O1)c1nc(-c2cccnc2)nc2ccccc12 (stereo not drawn),0,0,0,0,90,0
CN1CCC(N(C)c2nc(-c3ccc([N+](=O)[O-])cc3)nc3ccccc23)CC1,-,0,0,0,0,59
O=C(NC1(C(F)(F)F)Oc2ccc(Cl)cc2O1)N1CCC2(CC1)OCCO2 (stereo not drawn),0,0,0,0,78,0
O=C(NC1(C(F)(F)F)Oc2ccccc2O1)N1CCC2(CC1)OCCO2,0,0,0,0,0,-
